Bioassay records (PubChem BioAssay)
The full list was thinned out, with hits kept by preference.
Tgondii IFNg = T. gondii growth inhibition under IFN-gamma. 69,000 compounds, 3.8% hits. Toxoplasma gondii growth in IFN-gamma-treated host cells; active compounds read low. activity change, negative = inhibition, % (concentration not given with the values); in the data active = activity change below about -70%, passing the limit was not always enough;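 also: host cells are HeLa cells infected with Toxoplasma gondii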
The depositor's hits bear a star; i = inactive; ! = not confirmed by another sample.

SMILES | Tgondii IFNg
O=C(NCCCN1CCOCC1)c1csc(-c2ccc(N3CCCC3)nc2)n1 | -1
CN1C(=O)CCC2C1CCN2C(=O)c1ccc2[nH]ccc2c1 (stereo not given) | -97*
Cc1cc(C)n(Cc2nc(-c3ccc(NC(=O)c4ccc(C)s4)cc3)oc2C)n1 | 59
C[C@H](CO)N1C[C@H](C)[C@H](CN(C)C(=O)Nc2ccc(C(F)(F)F)cc2)Oc2ccc(NS(=O)(=O)c3ccc(Cl)cc3)cc2CC1=O | 5
c1cnc(N2CCc3ncnc(C4CC4)c3CC2)nc1 | -22
CN1CCCC1(Cc1ccccc1)C(=O)O (stereo not given) | -55
CCc1cnc(N2CCCC3(CC(n4cnnc4)CO3)C2)nc1 (stereo not given) | 14
O=c1ccc2cc(S(=O)(=O)N3CCCC3)ccc2[nH]1 | i
CCOC(=O)c1oc2ccc(CNC3CCCCC3)c(Cl)c2c1C | -9
CCS(=O)(=O)N1CCC2(CC1)OC(=O)C(C)=C2C(=O)NCCN(CC(C)C)CC(C)C | 32
Cc1ccc(CC2(O)CC(C)N(C)CC2C)cc1 (stereo not given) | 11
COc1ccccc1CC(=O)Nc1ccc(-c2nc(Cn3nc(C)cc3C)c(C)o2)cc1 | -80*
COc1ccc(-n2c(-c3ccccc3)cnc2SCC(=O)Nc2cc(C)cc(C)c2)cc1 | -98*
COc1cc(NC(=O)CN2CCC3(CC2)N=C(c2cccc(C)c2)C(=O)N3)cc(OC)c1 | -3
Cc1ccc(NC(=O)CN2CCC3(CC2)N=C(c2ccc(C)c(C)c2)C(=O)N3)cc1 | 94
CN(Cc1ccco1)C(=O)C1CCCN(C2CCN(Cc3ccncc3)CC2)C1 (stereo not given) | -1
Cc1ccc(NC(=O)C(=O)NCCc2csc(-c3cccc(F)c3)n2)cc1 | 53
CC1(CCC#N)N=C(SCCC#N)N(c2ccccc2)C1=O (stereo not given) | -74*
O=C(O)c1cncc(-c2cccc(-c3ccn[nH]3)c2)c1 | 88
Cc1nc(N2CCN(c3ccccc3)CC2)nc2c1C(=O)CC(c1ccccc1F)C2 (stereo not given) | -25
Cn1nc(-c2ccccc2)cc1NC(=O)Cn1cnc(Cl)c1Cl | 2
c1cc(-c2nccn2CC2CCCOC2)c2nonc2c1 (stereo not given) | 9
CCN(CC)S(=O)(=O)c1ccc2c(c1)N(Cc1nc(-c3ccccc3C)oc1C)C(=O)CS2 | -78*
COc1cccc(C(=O)N2CCC(Cc3nn(C)cc3C(=O)Nc3nccs3)CC2)c1 | 12
CCOc1ccc(NC(=O)C2=C(C)C(=O)OC23CCN(S(=O)(=O)CC)CC3)cc1 | 64
SMILES | Tgondii IFNg
Cc1cc(C)n(-c2ncc(S(=O)(=O)C(C)(C)C)c(N)n2)n1 | 60
CCOC(=O)c1cc(-c2ccccc2)sc1NC(=O)c1ccc(Cl)cc1 | 17
CC1=Nc2ccc(-c3ccccc3)cc2C1(C)C | -99*
c1cc2c3c(c1)c1c(n3CCNC2)CCCC1 | 16
COC(=O)c1cccc(-n2nnnc2SCC(=O)Nc2ccc(F)cc2)c1 | -1
C=C(C)Cn1c(CCCNC(=O)C2CCCCC2)nc2ccccc21 | -5
CCCN1C(=O)CCc2cc(C(=O)N3CCOCC3)ccc21 | -14
Cc1ccccc1-c1cn[nH]c1C1CCN(c2ncccc2C(=O)O)CC1 | 10
Cc1[nH]cnc1-c1nccn1CCc1cnn(-c2ccccc2)c1 | 7
CCc1ccccc1CN1CCN(c2ccc(C(=O)N3CCCC3)cn2)CC1 | -41
CN(C)CCC=C1c2ccccc2C=Cc2ccccc21 | -26
Cn1cnc2cc(C(=O)Nc3cnc4n3CCCC4)cnc21 | 4
CCn1nc(CNC(=O)c2cccc(C3CCNC3)c2)c2ccccc21 (stereo not given) | -86*
CCc1ccc(NC(=O)N2CCc3nc(N4CCCC4)nc(C)c3CC2)cc1 | 13
Cc1noc(C)c1C(=O)Nc1ccc(Cl)cc1 | 10
O=C(CCCN1C(=O)c2cccc3cccc(c23)C1=O)OCc1ccc2c(c1)OCO2 | -1
O=C1CCc2cc(S(=O)(=O)NCCc3ccccc3)cc3c2N1CCC3 | -5
CCCCCC(=O)O[C@]1(C(C)=O)CCC2C3CCC4=CC(=O)CC[C@]4(C)C3CC[C@@]21C (stereo not given in full) | -81*
Cc1cc(C(=O)N2CCC3C(C[C@@H](CN4CCCC4)N3C)C2)c(C)o1 (stereo not given in full) | -2
CN(C)CCCN1c2ccccc2Sc2ccc(C(F)(F)F)cc21 | -89*!
COCC(=O)N1CCc2ncnc(-c3cnn(C)c3)c2CC1 | 110
CCN1C(=O)CCc2cc(C(=O)NC3CCCCC3)ccc21 | 68
CC(CCCC(C)(C)O)CCN1CCC2(CC1)C(=O)NCCCN2C (stereo not given) | 7
CCN1CCN(CC(=O)N2CCCC(c3cc(=O)n4c(n3)CCCCC4)C2)CC1 (stereo not given) | -1
CN1CCN(S(=O)(=O)c2cc(C(=O)O)cc(-c3cc(F)ccc3F)c2)CC1 | 4
SMILES | Tgondii IFNg
O=C(CCC1CCCC1)N1CCc2c([nH]c3ccccc23)C1c1ccc(F)cc1 (stereo not given) | -67
Cc1ccc(-n2[nH]c(C)c(CC(=O)O)c2=O)cc1 | 78
O=c1cc2nn[nH]n2nc1-c1ccccc1 | 124
O=C(c1ncoc1-c1ccccc1)N1CCOC(c2ccc(Cl)cc2)C1 (stereo not given) | -40
CNC(=O)C1CCN(c2cc(C)c3cc4c(cc3n2)CCC4)C1 (stereo not given) | -44
CC(=O)NCC1CCC2(CCN(Cc3cc4n(n3)CCCNC4)CC2)O1 (stereo not given) | -44
Cc1cnc(N2CCc3onc(C(=O)NCCN(C)C)c3C2)nc1 | -3
O=c1ncn(Cc2ccccn2)cc1-c1ccccc1 | 44
O=C(c1ccccc1)N1CCC(c2nnc(-c3ccsc3)o2)CC1 | -14
COc1ccc(-c2c(C#N)c(N)nc3c2CCc2ccccc2-3)cc1OC | -86*
CCN1CCOC(=O)C1CC(=O)Nc1cccc(C)c1 (stereo not given) | -9
CCCN1C(=O)CCc2cc(NC(=O)c3ccc(Cl)s3)ccc21 | -90*
CCOC(=O)N1c2ccc(C(C)C)cc2C=CC1C#N (stereo not given) | 204
CSc1ncc(C(=O)Nc2ccc(Oc3ccc4c(c3)OCO4)cc2)cn1 | -103*
Cc1ccn(CCNC(=O)COc2ncnc3ccccc23)n1 | -2
NC(=O)c1cnc2n1CCN(C(=O)CN1CCC(c3ccccc3)C1)C2 (stereo not given) | 5
CN(C)C(=O)N1CCO[C@@H]2[C@H]1CC[C@H]2OCC1CCOCC1 | -72*
COc1cccc(CC(=O)Nc2ccc3c(c2)CCC(=O)N3C)c1 | -37
Cc1ccc(-c2nnc(-c3nc(NCc4cccc(F)c4)c4ccccc4n3)o2)cc1 | -30
COc1ccc(OC)c(NC(=O)N2CCCCC2CN2CCOCC2)c1 (stereo not given) | 6
O=C(c1cccnc1Oc1ccccc1)N1CCN(C2c3ccccc3-c3ccccc32)CC1 | -34
NC(=O)c1cc(SC(F)(F)F)cc(SC(F)(F)F)c1 | -27
COc1cccc(NC(=O)CN2C(=O)CCc3cc(S(=O)(=O)N4CCC(C)CC4)ccc32)c1 | -41
C[C@@H]1CN2C[C@H](O)CC2CN1Cc1cccc2nccnc12 (stereo not given in full) | -28
Cc1ccc(NC(=O)NCC(c2cccnc2)c2cn(C)c3ccccc23)cc1 (stereo not given) | i
COc1ccc(CNC(=O)Cn2ncc3c(N4CCN(C)CC4)ncnc32)cc1 | 0
CCOC(=O)c1nn(C)c2c1CN(Cc1ccc(N(C)c3ccccc3)cc1)CC2 | 8
O=C(Nc1ccc2ccccc2n1)c1ccc(Cl)cc1 | 305
CN1CCCc2sc(C(=O)NCC3CCCO3)nc21 (stereo not given) | -37
CN1CCN(c2ncnc3ccc(-c4cccc(-c5ccn[nH]5)c4)cc23)CC1 | -79*
